Reference: PubChem BioAssay (Tox21)
Records with an inconclusive call do not appear. The source made the active and inactive calls. Unless noted, the call rests on the fitted dose curve; in most records, active means well fitted curve in the direction sought with a large enough effect in the repeat runs; inconclusive means weak or mixed curves; inactive means no such curve, though single readings can be large; an effect the other way counts as inactive or inconclusive.

What was measured:
[1] = qHTS assay for small molecule agonists of the p53 signaling pathway (AID 651631; calls by dose curve; further: nearly all actives have a fitted effect of over 15% in size)
How it was run: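 Agonist mode screen using a stably integrated beta-lactamase gene under p53 response elements in HCT-116 cells. Compound exposure lasts 16 h at 37 °C; fluorescence intensity is measured following 2 h FRET substrate loading.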

[2] = qHTS assay for small molecules that induce genotoxicity in human embryonic kidney cells expressing luciferase-tagged ATAD5 (AID 651632); further: nearly all actives have a fitted effect of over 15% in size
How it was run: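 Cells were seeded at 2,000 per well, dosed with compound, and incubated 16 hr at 37C in 5% CO2. Luciferase activity was then quantified after a 30 min room-temperature incubation with Amplite.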

[3] = qHTS assay for small molecule agonists of the p53 signaling pathway - cell viability (AID 651633; calls by dose curve;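 further: p53RE-bla HCT reporter cells with a stable beta-lactamase p53 reporter; series mostly up to about 83 µM; nearly all actives have a fitted effect of over 30% in size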)
How it was run: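 p53RE-bla cells were treated with compound for 16 hours at 37 C. Cytotoxicity was then measured as CellTiter-Glo luminescence after 30 min at room temperature.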

[4] = qHTS assay for small molecule disruptors of the mitochondrial membrane potential (AID 720635)
How it was run: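 HepG2 cells exposed to compound 1 hr at 37C, then Mito-MPS dye 30 min. Ratio read of aggregate (540/590 nm) versus monomer (490/535 nm) fluorescence.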

[5] = qHTS assay to test for compound auto fluorescence at 590 nm (red) in HepG2 cells (AID 720674)
How it was run: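 Seeding: 2,000 HepG2 cells/well, MEM/10% FBS, overnight 37 C. Dosing: compound vs DMSO. Incubation: 1 hr, 37 C, 5% CO2. Read: fluorescence 540 ex/590 em, Rose Bengal sodium as red reference.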

[6] = qHTS assay to test for compound auto fluorescence at 460 nm (blue) in HEK293 cells (AID 720678)
How it was run: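 Cells were seeded and left to adhere for 4-5 hr at 37C. Compounds were then pin-transferred. After an overnight incubation at 37C under 5% CO2, intrinsic fluorescence at 405/460 nm was measured and referenced to triamterene.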

[7] = qHTS assay to test for compound auto fluorescence at 590 nm (red) in HEK293 cells (AID 720679)
How it was run: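 Each well held 2,000 HEK293 cells in medium containing 10% dialyzed FBS. Following 4-5 hr attachment at 37C, 23 nL test compound or DMSO was added; plates sat overnight, and red fluorescence (540/590nm) was recorded.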

[8] = qHTS assay to test for compound auto fluorescence at 535 nm (green) in HEK293 cells (AID 720680)
[9] = qHTS assay to test for compound auto fluorescence at 460 nm (blue) in HEK293 cell free culture (AID 720681)
How it was run: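 Compounds were added to cell-free DMEM with 10% FBS and fluorescence read directly. The blue channel used 405 nm excitation and 460 nm emission, with triamterene as the reference fluorophore.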

[10] = qHTS assay to test for compound auto fluorescence at 535 nm (green) in HEK293 cell free culture (AID 720682)
How it was run: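 No cells present: wells hold DMEM supplemented with 10% FBS, into which compound or vehicle is pinned. Green emission is then recorded (485 nm excitation, 535 nm emission) and scaled to fluorescein.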

[11] = qHTS assay to test for compound auto fluorescence at 590 nm (red) in HEK293 cell free culture (AID 720683)
How it was run: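 Cell-free wells of DMEM with 10% FBS received compound, and intrinsic fluorescence was read at excitation/emission 540/590 nm. Values expressed as equivalence to Rose Bengal sodium.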

[12] = qHTS assay to test for compound auto fluorescence at 590 nm (red) in HepG2 cell free culture (AID 720684)
How it was run: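 Rose Bengal sodium served as the reference for red signal. Test compounds were dispensed into serum-containing MEM (10% FBS) without cells, and plates were read at 540/590 nm.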

[13] = qHTS assay to test for compound auto fluorescence at 460 nm (blue) in HepG2 cell free culture (AID 720685)
How it was run: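 Cell-free plates of MEM plus 10% FBS received 23 nL compound or DMSO vehicle; blue-channel (405/460 nm) intensity scored against triamterene as reference fluorophore.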

[14] = qHTS assay to test for compound auto fluorescence at 535 nm (green) in HepG2 cell free culture (AID 720686)
[15] = qHTS assay to test for compound auto fluorescence at 460 nm (blue) in HepG2 cells (AID 720687)
How it was run: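 HepG2 cells in MEM with 10% FBS, attached overnight at 37 C, were exposed to compound or DMSO for 1 hr at 37 C, 5% CO2. Blue fluorescence was read at 405/460 nm, with triamterene as reference fluorophore.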

[16] = qHTS assay for small molecules that induce genotoxicity in human embryonic kidney cells expressing luciferase-tagged ATAD5 - cell viability (AID 651634; calls by dose curve; further: nearly all actives have a fitted effect of over 25% in size)
How it was run: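 Cells (HEK293T, luciferase-tagged ATAD5) are seeded at 2,000 per well, dosed with compound or DMSO vehicle, and incubated 15.5 hr at 37C and 5% CO2. CellTiter-Fluor is added for 30 min before fluorescence is measured.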

[17] = qHTS assay to test for compound auto fluorescence at 535 nm (green) in HepG2 cells (AID 720675)
[18] = target: Glucocorticoid receptor (Homo sapiens) (UniProt P04150); assay: qHTS assay to identify small molecule agonists of the glucocorticoid receptor (GR) signaling pathway (AID 720691; active means well fitted activation curve with a large enough effect in the signal ratio in the repeat runs, not every such curve was filed as active; the % refers to the signal ratio)
How it was run: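 Steps: seed GR-bla HeLa cells, incubate 4 h at 37 C/5% CO2; pin-transfer DMSO-dissolved compounds; incubate 18 h at 37 C; add LiveBLAzer B/G FRET substrate; after 2 h at room temperature, measure fluorescence.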

[19] = target: Glucocorticoid receptor (Homo sapiens) (UniProt P04150); assay: qHTS assay to identify small molecule antagonists of the glucocorticoid receptor (GR) signaling pathway (AID 720692; active means well fitted inhibition curve with a large enough effect in the signal ratio in the repeat runs, not every such curve was filed as active; the % refers to the signal ratio)
How it was run: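 Antagonism was scored as loss of dexamethasone-driven (5 nM final) reporter signal in HeLa cells bearing a glucocorticoid response element–beta-lactamase construct, after 18 h compound exposure at 37 C and 2 h FRET substrate loading.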

[20] = qHTS assay for small molecule disruptors of the mitochondrial membrane potential - cell viability (AID 720634; calls by dose curve;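 further: human HepG2 liver cancer cells; series mostly up to about 83 µM; nearly all actives have a fitted effect of over 20% in size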)
How it was run: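 Cytotoxicity was measured by ATP quantitation in HepG2 wells that had first been treated with compound for 1 hr and stained with m-MPI dye; CellTiter-Glo incubation was 30 min at room temperature.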
On the % scale 0 is the no-effect control and ±100 the full control effect.

Glucocorticoid receptor (Homo sapiens), sequence (P04150 whole entry, looked up): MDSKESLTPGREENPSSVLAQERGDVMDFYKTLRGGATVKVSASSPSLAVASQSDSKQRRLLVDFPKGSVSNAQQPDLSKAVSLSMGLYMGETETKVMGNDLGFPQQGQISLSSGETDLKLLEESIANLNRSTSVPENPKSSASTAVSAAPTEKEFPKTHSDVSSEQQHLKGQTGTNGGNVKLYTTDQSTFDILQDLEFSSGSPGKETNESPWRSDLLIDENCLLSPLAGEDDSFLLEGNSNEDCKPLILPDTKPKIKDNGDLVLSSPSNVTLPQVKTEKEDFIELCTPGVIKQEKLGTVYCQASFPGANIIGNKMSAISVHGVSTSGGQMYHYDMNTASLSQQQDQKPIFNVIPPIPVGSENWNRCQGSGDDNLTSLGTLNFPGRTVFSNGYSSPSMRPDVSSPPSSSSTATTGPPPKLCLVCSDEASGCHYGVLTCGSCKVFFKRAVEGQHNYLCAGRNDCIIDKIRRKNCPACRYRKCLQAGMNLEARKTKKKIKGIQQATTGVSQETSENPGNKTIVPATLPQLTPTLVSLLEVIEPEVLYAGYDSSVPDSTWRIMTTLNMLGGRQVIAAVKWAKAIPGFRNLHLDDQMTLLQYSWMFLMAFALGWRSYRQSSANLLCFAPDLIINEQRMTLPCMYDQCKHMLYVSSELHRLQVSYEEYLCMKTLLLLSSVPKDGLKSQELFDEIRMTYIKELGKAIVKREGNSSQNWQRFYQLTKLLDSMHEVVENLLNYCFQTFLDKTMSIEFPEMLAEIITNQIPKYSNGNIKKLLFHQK

CC(=O)Oc1ccc(C(=C2CCCCC2)c2ccc(OC(C)=O)cc2)cc1
inactive: Potency [1] | Potency [2] | Potency [3] | Potency [4] | outcome [5] | Potency [6] | outcome [7] | outcome [8] | Potency [9] | outcome [10] | outcome [11] | outcome [12] | Potency [13] | outcome [14] | Potency [15]

O=C(CCCCCCCCC#CI)Oc1ccccc1
inactive: Potency [1] | Potency [2] | Potency [3] | Potency [16] | outcome [5] | outcome [17] | Potency [6] | outcome [7] | outcome [8] | Potency [9] | outcome [10] | outcome [11] | outcome [12] | Potency [13] | outcome [14] | Potency [15] | Potency [18] | Potency [19]

CC(C)C(=O)O
inactive: Potency [1] | Potency [2] | Potency [3] | Potency [16] | outcome [5] | outcome [17] | Potency [6] | outcome [7] | Potency [9] | outcome [10] | outcome [11] | outcome [12] | Potency [13] | outcome [14] | Potency [15] | Potency [18] | Potency [19]

Fc1c(F)c(F)c(Br)c(F)c1F
inactive: Potency [1] | Potency [2] | Potency [3] | Potency [20] | Potency [4] | outcome [17] | outcome [7] | outcome [8] | Potency [9] | outcome [10] | outcome [11] | outcome [12] | Potency [13] | outcome [14] | Potency [15]

C[N+]1(C)CCC(=C(c2ccccc2)c2ccccc2)CC1
inactive: Potency [1] | Potency [2] | Potency [3] | Potency [20] | fluorescence, % of fluorescein control [17] -0.0806% [at 18.6 µM] | fluorescence, % of triamterene [6] 0.577% [at 18.6 µM] | fluorescence, % of fluorescein [8] -0.0107% [at 18.6 µM] | fluorescence, % of fluorescent control [9] -0.269% [at 18.6 µM] | activity change [10] -0.0334% [at 18.6 µM] | fluorescence, % of fluorescent control [11] -0.165% [at 18.6 µM] | fluorescence, % of Rose Bengal [12] 0.107% [at 18.6 µM] | fluorescence, % of fluorescent control [13] -0.143% [at 18.6 µM] | fluorescence, % of fluorescein control [14] 0.0841% [at 18.6 µM] | fluorescence, % of fluorescent control [15] 0.0159% [at 18.6 µM] | Potency [18] | Potency [19]
